Results on 39 molecules are retold here after PubChem BioAssay AID651599 (National Center for Advancing Translational Sciences (NCATS), 2012).

Inconclusive results are not listed. A call without a number means that no potency is given here. The source made the active and inactive calls. Calls follow the shape of the dose curve; as a rule, active = well fitted inhibition curve with a large enough effect; inconclusive = small, poorly fitted or top-dose-only effect; inactive = no such curve, though single readings can be large or run the other way.

Sequence of Tumor susceptibility gene 101 protein (Homo sapiens) (Q99816 whole entry, looked up, the tested form may be a part): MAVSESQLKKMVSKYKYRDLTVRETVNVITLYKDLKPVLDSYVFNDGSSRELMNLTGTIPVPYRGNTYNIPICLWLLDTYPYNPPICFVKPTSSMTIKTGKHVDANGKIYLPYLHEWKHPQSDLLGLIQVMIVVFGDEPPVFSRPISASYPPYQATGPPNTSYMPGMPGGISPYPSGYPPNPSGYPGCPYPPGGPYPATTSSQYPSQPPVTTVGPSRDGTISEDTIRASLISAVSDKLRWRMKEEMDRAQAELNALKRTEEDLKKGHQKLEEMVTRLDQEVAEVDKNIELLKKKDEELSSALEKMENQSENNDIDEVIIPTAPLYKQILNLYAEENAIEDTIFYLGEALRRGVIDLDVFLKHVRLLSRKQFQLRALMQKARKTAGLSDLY

This assay has as its target Tumor susceptibility gene 101 protein (Homo sapiens) (UniProt Q99816). Description: qHTS Assay for Iinhibitors of HIV-1 Budding by Blocking the Interaction of PTAP/TSG101: Hit Validation in TR assay. The note with it: Tsg101 binding domain + Texas Red-labeled PTAP peptide, fluorescence polarization, 20 min; series mostly up to 57.5 µM. The method in brief:
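Fluorescence polarization: Tsg101 binding domain (10 uM final) with Texas Red-labelled PTAP peptide (50 nM final) in HEPES pH 7.5, 0.15 M NaCl, Tween 20, EDTA, TCEP; 20 min binding at room temperature after compound addition.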
`CCN(CC)S(=O)(=O)c1ccc(C(=O)OCCN2C(=O)c3cccc4c(N5CCOCC5)ccc(c34)C2=O)cc1`: the Potency entry was “inactive”.
Consider `Cc1cc(Nc2cccc(Cl)c2C)n2ncnc2n1`, for which the Potency result is “inactive”.
`CCc1ccccc1N=Cc1c(C)c(C#N)c2[nH]c3ccccc3n2c1=O`: the Potency result is “inactive”.
With `NS(=O)(=O)c1ccc(N=Nc2c[nH]c(=O)c(O)c2)cc1` the entry was “inactive”.
For the molecule `COc1ccc(OC)c(/C=C(\C#N)c2nc(-c3ccc(F)cc3)cs2)c1`, the Potency entry was “inactive”.
Regarding `CCN(CC)c1ccc2cc(-c3nc(-c4ccc(OC)cc4)cs3)c(=O)oc2c1`, the Potency result was “inactive”.
Turning to `Cc1ccc(-c2nc(C=Nc3ccc(O)cc3)c(O)o2)cc1`, the Potency result was “inactive”.
Regarding `O=c1oc2c3c4c(cc2c2c1CCC2)OCCN4CCC3`, the Potency entry was “inactive”.
As for `Cn1c(O)c(N=Nc2ccc(F)cc2)c2ccccc21`, the Potency result was “inactive”.
For the molecule `CN(C)c1ccc(/C=C2\SC(=O)N(CC(O)Cn3c4ccccc4c4ccccc43)C2=O)cc1` (centres undefined), the Potency entry is “inactive”.
Regarding `CCN(CC)c1ccc(/C=C(/C#N)c2nc3ccc(C)cc3[nH]2)c(OC(C)C)c1`, the Potency result is “inactive”.
Turning to `O=C(/C=C/c1ccc(Cl)cc1Cl)c1nc2ccccc2[nH]1`, the Potency result was “inactive”.
In the case of `CCSC1=NSC2=NC(=O)/C(=C\c3coc4ccccc4c3=O)C(=N)N12`, the Potency entry was “inactive”.
As for `O=c1oc2cc(O)ccc2cc1-c1nc2c(s1)CCc1ccccc1-2`, the Potency entry is “inactive”.
The value for `CN1CCC2(CC1)C1CN(C)CC=C1C(C#N)=C(N)C2(C#N)C#N` (centres undefined) was “inactive”.
The value for `O=C1c2ccccc2-c2onc3ccc(NCc4ccco4)c1c23` was “inactive”; that for `Cc1cccc(N2C(=O)c3cccc4c(N(C)CCO)ccc(c34)C2=O)c1` was “inactive”; that for `C=C1CCN(c2ccc(C(=O)O)cc2[N+](=O)[O-])CC1` was “inactive”.
For `C/C(=N\NC(=O)CC#N)c1cc2ccc(O)cc2oc1=O`, the Potency result was “inactive”.
Regarding `COC(=O)c1cc(N2CCN(C)CC2)nc2ccccc12`, the Potency entry was “inactive”.
As to `C=CCOn1c(=O)c(-c2cc3ccccc3o2)[n+]([O-])c2ccccc21`, the Potency result was “inactive”.
With `O=C1Nc2ccc(F)cc2C12Nc1ccccc1-c1nnc(SCc3ccccc3)nc1O2` (centres undefined), the Potency entry was “inactive”.
With `CN(C)c1ccc(/C=C(\C#N)C(=O)Nc2nc3c(s2)CCN(Cc2ccccc2)C3)cc1`, the Potency result is “inactive”.
For `CC[C@H](C)/C=C(C)/C=C/C1=CC2=CC(=O)[C@]3(C)OC(=O)[C@@H](C(C)=O)[C@@H]3C2=CO1`, the Potency entry was “inactive”.
With `O=C(NCc1cccc(F)c1)c1cccc2c1C(=O)c1ccc(N3CCC(Cc4ccccc4)CC3)cc1S2(=O)=O` the entry was “inactive”; with `CC1CCc2cccc3c2N1c1cc(C#N)c(C#N)cc1O3` (centres undefined), “inactive”; with `Nc1c(C(=O)Nc2ccc(F)cc2)sc2nc(-c3cccs3)cc(C(F)(F)F)c12`, “inactive”.
The value for `COc1ccc(-c2onc3ccc(Br)cc23)cc1` was “inactive”.
With `COCCN(CCOC)Cc1c(O)ccc2c1O/C(=C\c1ccco1)C2=O` the entry was “inactive”; with `N#Cc1c(C#N)c(O)c2ccccc2c1O`, “inactive”.
As to `CCCCOC(=O)c1ccc(NC(=O)/C(C#N)=C/c2ccc(-c3ccccc3)o2)cc1`, the Potency result was “inactive”.
As for `CCc1c(C)sc(NC(=O)c2ccccc2[N+](=O)[O-])c1C(N)=O`, the Potency entry is “inactive”.
Take `CCn1c(/C=C/c2cc[n+](C)cc2)nc2ccccc21`: the Potency entry was “inactive”.
Regarding `CC(=O)Nc1ccc2cc3ccc(NC(C)=O)cc3nc2c1`, the Potency result was “inactive”.
As to `Nc1cccc2c(O)cc(S(=O)(=O)O)cc12`, the Potency result is “inactive”.
`COc1ccc(CCn2c(=N)c(S(=O)(=O)c3ccc(Cl)cc3)cc3c(=O)n4ccccc4nc32)cc1`: the Potency entry was “inactive”.
With `Cc1ccc2c(c1)c1nc3ccccc3nc1n2C` the entry was “inactive”; with `CC1(C)Cc2c(C#N)c(SCCC#N)nc(N3CCOCC3)c2CS1`, “inactive”; with `CC1C2C(C)N(C)C(=O)N(C)C2N(C)C(=O)N1C` (centres undefined), “inactive”.
